A short description of test [1]: qHTS Assay for Identifying Gametocytocidal Compounds (AID 743244; active means well fitted curve in the direction sought with a large enough effect;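 further: on the % scale 0 is the no-effect control and ±100 the full control effect; actives lower the fluorescent signal which means gametocytes are killed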). The following applies: P. falciparum 3D7 stage III-V gametocytes, alamarBlue, 72 h; max response: stronger effect = lower value. The method in brief: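 Fluorescence at Ex 525/Em 598 nm, recorded 24 h after alamarBlue addition, reports residual metabolic activity of 3D7 gametocytes (stages III–V) following 72 h compound exposure at 37 °C, 5% CO2.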
Background: Quantitative high-throughput screening tests each substance at several concentrations.

Test [2] can be described thus: qHTS profiling of the MIPE4 collection as inhibitors of Plasmodium falciparum (3D7) proliferation (AID 743344).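 Further: scaled between DMSO vehicle wells and 0.29 µM artemisinin as full inhibition.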 The following applies: P. falciparum 3D7 in erythrocytes, SYBR Green DNA fluorescence, 72 h; at 28.5 µM (top of the series) unless noted. The method in brief:
(§1)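 Erythrocytes infected with P. falciparum (0.3% parasitemia, 2.5% hematocrit) incubated with compounds 72 h at 37 C, 5% CO2. Lysis with saponin/Triton buffer containing SYBR Green I, overnight at room temperature in the dark; DNA fluorescence (485/535 nm) normalised to 0.29 uM artemisinin and DMSO.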

Test [3] is described as follows: qHTS profiling of the MIPE4 collection as inhibitors of Plasmodium falciparum (DD2) proliferation (AID 743345). The following applies: P. falciparum Dd2 in erythrocytes, SYBR Green DNA, 72 h; at 28.5 µM (top of the series) unless noted. A digest of the protocol: as §1
A short description of test [4]: qHTS profiling of the MIPE4 collection as inhibitors of Plasmodium falciparum (DD2) proliferation (Rep 2) (AID 743346). As to conditions: P. falciparum Dd2 in erythrocytes, SYBR Green DNA, 72 h; at 28.5 µM (top of the series) unless noted. The method in brief: as §1
A short description of test [5]: qHTS profiling of the MIPE4 collection as inhibitors of Plasmodium falciparum (HB3) proliferation (AID 743347).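 Further: plate controls were DMSO vehicle wells for no effect and artemisinin wells for full effect.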 The following applies: P. falciparum HB3 in erythrocytes, SYBR Green DNA, 72 h; at 28.5 µM (top of the series) unless noted. The method in brief: as §1
The nature of test [6]: High-throughput drug toxicity screening in the BPDCN cell line Gen2.2 (AID 1224824).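 Further: cells exposed to compounds for 48 h before reading.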 The following applies: Gen2.2 BPDCN cells; at 45.8 µM (top of the series) unless noted. A digest of the protocol:
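CellTiter-Glo luminescence after 48 h compound exposure of Gen2.2 cells; percent activity set with DMSO as 100% and bortezomib (9.2 uM final) as 0%. Cells seeded at 500 per well, RPMI + 10% FBS, 37 °C.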

Molecules are shown by their SMILES. Where “and” joins values, the source holds several entries; their conditions need not be identical. Equal entries are not always repeated. Inconclusive results are not listed. Calls of active or inactive are those of the source. Unless noted, how the calls were made is not given here.

Regarding `COc1cc(C(C)=O)ccc1OCCCN1CCC(c2noc3cc(F)ccc23)CC1`, the max response in test [1] was 6.32% (inactive). Besides, in test [2], the parasite growth, % of DMSO control worked out at 29.6%. In addition, the parasite growth remaining, % of DMSO control (lower = more inhibition) in test [3] was determined as 54.6%. Besides, the parasite growth, % of control (lower = inhibition) in test [4] amounted to 40.6%. Moreover, in test [5], the growth, % of control was determined as 54.6%. Also, the cell viability, % of control (lower = more cytotoxic) in test [6] amounted to 69.7%.
Turning to `CC(C)c1nc(CN(C)C(=O)N[C@H](C(=O)N[C@@H](Cc2ccccc2)C[C@H](O)[C@H](Cc2ccccc2)NC(=O)OCc2cncs2)C(C)C)cs1`, in test [1], the max response is -4.83% (inactive). In addition, in test [2], the parasite growth, % of DMSO control was determined as 20.4%. Moreover, the parasite growth remaining, % of DMSO control (lower = more inhibition) in test [3] stood at 66.3%. For the same compound, the parasite growth, % of control (lower = inhibition) in test [4] was 41.9%. This compound returned a growth, % of control in test [5] of 15.5%. Further, the cell viability, % of control (lower = more cytotoxic) in test [6] is 28.1%.
Turning to `CC(C)[N+]1(C)[C@@H]2CC[C@H]1CC(OC(=O)C(CO)c1ccccc1)C2` (stereo partly drawn), the max response in test [1] is 6.21% (inactive) and -2.53% (inactive). In test [2], this compound displayed a parasite growth, % of DMSO control of 82.2%. Further, the parasite growth remaining, % of DMSO control (lower = more inhibition) in test [3] was 89.9%. For the same compound, the parasite growth, % of control (lower = inhibition) in test [4] is 77.3%. The cell viability, % of control (lower = more cytotoxic) in test [6] turned out to be 31.9%.
In the case of `Nc1nc(N)c(N=O)c(OCC2CCCCC2)n1`, the max response in test [1] is 15% (inactive). Moreover, in test [2], the parasite growth, % of DMSO control was found to be 28%. In addition, the parasite growth remaining, % of DMSO control (lower = more inhibition) in test [3] stood at 79.9%. In addition, the parasite growth, % of control (lower = inhibition) in test [4] was found to be 32.9%. Moreover, the cell viability, % of control (lower = more cytotoxic) in test [6] was 18.1%.
With `Cc1nc(-c2ccc(OCC(C)C)c(C#N)c2)sc1C(=O)O`, in test [1], the max response is 55.3% (inactive). This compound came in with a parasite growth, % of DMSO control in test [2] of 64.2%. The parasite growth remaining, % of DMSO control (lower = more inhibition) in test [3] came to 91.7%. The parasite growth, % of control (lower = inhibition) in test [4] amounted to 43.1%. The compound also came in with a growth, % of control in test [5] of 62%. Also, the cell viability, % of control (lower = more cytotoxic) in test [6] amounted to 41.7%.
In the case of `CCOC(=O)c1c(C)n(C)c2ccc(O)cc12`, the max response in test [1] is 2.91% (inactive). Moreover, the parasite growth, % of DMSO control in test [2] turned out to be 93.9%. The compound also had a parasite growth remaining, % of DMSO control (lower = more inhibition) in test [3] of 93.3%. Moreover, the parasite growth, % of control (lower = inhibition) in test [4] was 87.1%. Moreover, the cell viability, % of control (lower = more cytotoxic) in test [6] came out at 232%.
In the case of `O=c1c(O)c(-c2cc(O)c(O)c(O)c2)oc2cc(O)cc(O)c12`, the max response in test [1] was 4.63% (inactive). In addition, the parasite growth, % of DMSO control in test [2] was 93.5%. The compound also had a parasite growth remaining, % of DMSO control (lower = more inhibition) in test [3] of 85.3%. Moreover, the parasite growth, % of control (lower = inhibition) in test [4] worked out at 111%. The growth, % of control in test [5] came out at 106%. Moreover, the cell viability, % of control (lower = more cytotoxic) in test [6] is 54.4%.
`COC(=O)C1=C(C)NC(C)=C(C(=O)OC(C)C)C1c1cccc2nonc12` (stereo not drawn): in test [1], the max response was 3.5% (inactive). Besides, in test [2], the parasite growth, % of DMSO control is 51.5%. Besides, in test [3], the parasite growth remaining, % of DMSO control (lower = more inhibition) amounted to 96.4%. Further, in test [4], the parasite growth, % of control (lower = inhibition) came out at 120%. The same compound gave a growth, % of control in test [5] of 99.6%. For the same compound, the cell viability, % of control (lower = more cytotoxic) in test [6] came out at 131%.
`COc1ccccc1N1CCN(CCN(C(=O)C2CCCCC2)c2ccccn2)CC1`: the max response in test [1] is 6.13% (inactive). This compound had a parasite growth, % of DMSO control in test [2] of 57.8%. The parasite growth remaining, % of DMSO control (lower = more inhibition) in test [3] was 78.2%. The parasite growth, % of control (lower = inhibition) in test [4] is 40.7%. In addition, the growth, % of control in test [5] worked out at 83.7%. In test [6], the cell viability, % of control (lower = more cytotoxic) is 39.9%.
In the case of `CCC[C@@H]1C[C@@H](C(=O)N[C@@H]([C@H]2O[C@H](SC)[C@H](O)[C@@H](O)[C@H]2O)[C@@H](C)O)N(C)C1`, the max response in test [1] was -9.02% (inactive). Besides, the parasite growth, % of DMSO control in test [2] worked out at 28.5%. The parasite growth remaining, % of DMSO control (lower = more inhibition) in test [3] was found to be 50.3%. In test [4], the parasite growth, % of control (lower = inhibition) is 67.1%. For the same compound, in test [6], the cell viability, % of control (lower = more cytotoxic) was determined as 191%.
The matching figures for `COC1=C(OC)C(=O)C(CCCCCCCCCCO)=C(C)C1=O`: -5.2% (inactive), 61.7%, 84.8%, 32.3% and 145%.
Turning to `CCC(C)(Oc1ccc(C2(c3ccc(OC(C)(CC)C(=O)O)cc3)CCCCC2)cc1)C(=O)O` (stereo not drawn), in test [1], the max response was 16.5% (inactive). In addition, the parasite growth, % of DMSO control in test [2] came out at 100%. The same compound registered a parasite growth remaining, % of DMSO control (lower = more inhibition) in test [3] of 98.3%. Besides, the parasite growth, % of control (lower = inhibition) in test [4] worked out at 73.7%. In test [5], this compound registered a growth, % of control of 107%. Also, in test [6], the cell viability, % of control (lower = more cytotoxic) was found to be 148%.
With `CC[C@]1(O)C[C@H]2CN(CCc3c([nH]c4ccccc34)[C@@](C(=O)OC)(c3cc4c(cc3OC)N(C=O)[C@H]3[C@@](O)(C(=O)OC)[C@H](OC(C)=O)[C@]5(CC)C=CCN6CC[C@]43[C@@H]65)C2)C1`, in test [1], the max response was 24.7% (inactive). The same compound had a parasite growth, % of DMSO control in test [2] of 19.3%. In addition, the parasite growth remaining, % of DMSO control (lower = more inhibition) in test [3] was 18%. Also, in test [4], the parasite growth, % of control (lower = inhibition) worked out at 19.1%. Besides, the growth, % of control in test [5] was determined as 5.89%. Also, in test [6], the cell viability, % of control (lower = more cytotoxic) turned out to be 10.7%.
